Entries with a potency or affinity are not part of this list. Records with an inconclusive call do not appear. Calls of active or inactive are those of the source.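 The calls were made as follows: active = a valid curve of falling signal whose half-effect concentration is at most ten times the top tested dose; inconclusive = flat curve at 30 to 70% inhibition, or poor fit; inactive = signal rise, flat within 30%, or potency beyond limit.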
Target: Scavenger receptor class B member 1 (Mus musculus) (UniProt Q61009)
Sequence (Q61009 whole entry, looked up): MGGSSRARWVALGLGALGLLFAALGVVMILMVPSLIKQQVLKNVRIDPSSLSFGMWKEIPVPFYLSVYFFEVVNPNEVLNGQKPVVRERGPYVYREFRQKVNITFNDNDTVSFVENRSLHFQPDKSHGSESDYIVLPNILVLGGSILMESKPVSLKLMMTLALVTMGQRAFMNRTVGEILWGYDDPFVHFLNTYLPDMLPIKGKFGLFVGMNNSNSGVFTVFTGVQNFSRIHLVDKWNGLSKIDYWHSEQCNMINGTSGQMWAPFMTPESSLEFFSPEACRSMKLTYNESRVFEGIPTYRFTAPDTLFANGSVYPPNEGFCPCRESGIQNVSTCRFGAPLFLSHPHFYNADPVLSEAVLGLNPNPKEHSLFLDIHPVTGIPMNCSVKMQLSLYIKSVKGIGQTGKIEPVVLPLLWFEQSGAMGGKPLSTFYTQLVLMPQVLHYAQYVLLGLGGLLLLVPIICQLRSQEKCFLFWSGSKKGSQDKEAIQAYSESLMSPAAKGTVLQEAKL
Assay: mouse SR-BI DiI-HDL uptake blockers – ldlA[mSR-BI] cells, fluorescence, cherry pick, dose response (AID 493194);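 also: CHO cells lacking LDL receptor and overexpressing mouse SR-BI; cellular uptake of fluorescently labeled HDL measured as cell fluorescence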
Conditions: CHO ldlA[mSR-BI] DiI-HDL uptake fluorescence, 3 h; series mostly up to 35 µM

outcome, inactive:
CN(C(=O)COC(=O)CCc1c[nH]c2ccccc12)c1ccccc1
CN(C)S(=O)(=O)N1CCN(C(=O)N(c2ccccc2)c2ccccc2)CC1
CC(C)C(=O)Nc1sc2c(c1-c1nc3ccccc3[nH]1)CCCC2
CC(Sc1nc2cc([N+](=O)[O-])ccc2n1-c1ccc(F)cc1)C(=O)NCc1ccc2c(c1)OCO2 (centres undefined)
CC(=O)c1ccc(-c2ccc(C(=O)Nc3nc(-c4ccccn4)cs3)o2)cc1
CC(C)(C)N(Cc1ccccc1)C(=O)COC(=O)CN1C(=O)NC2(CCCC2)C1=O
Cc1ccc(-c2cc(C(=O)Nc3ccc(S(=O)(=O)Nc4onc(C)c4C)cc3)[nH]n2)c(O)c1
O=C(CN1CCN(c2ncc(C(F)(F)F)cc2Cl)CC1)NCCNc1ncc(C(F)(F)F)cc1Cl
Cn1nc(-c2ccc(Cl)cc2)c2cc(C(=O)NCCCN3CCOCC3)sc21
Cc1c(C(=O)Nc2ccc(Cl)cc2)c2ccccn2c1CCc1ccncc1
CN(C(=O)COC(=O)c1c[nH]c(=O)[nH]c1=O)C1CCCCC1
COc1cc(OC)cc(C(=O)N[C@H](C(=O)Nc2nc(-c3cc(OC)ccc3OC)cs2)C(C)C)c1
Cc1c(C(=O)N2CC3(CC(c4cccc(NC(=O)CC(c5ccccc5)c5ccccc5)c4)=NO3)C[C@@H]2C(N)=O)cc([N+](=O)[O-])cc1[N+](=O)[O-] (some centres undefined)
COc1cccc(-c2nnc(SC(C(=O)c3c[nH]c4ccccc34)c3ccccc3)n2C)c1 (centres undefined)
